The values below come from PubChem BioAssay (EPA / NIEHS).

Results filed as inconclusive are left out. Active and inactive are the calls of the source. Rule for the calls, unless noted: active = hit-call score of the fitted dose curve at least 0.9, where 1 is the maximum; inactive = score below 0.9.

A short description of test [1]: ATG_TCF_b_cat_CIS: Attagene CIS-FACTORIAL HepG2 Assay for human T-Cell-Factor with beta-catenin (TCF/b-cat) (AID 2282965). To be noted: HepG2 TCF/beta-catenin cis-reporter transcription, actives raise or lower the signal. Put shortly:
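In this cis-format system, transfected HepG2 cells report endogenous transcription factor activity. Readout after 24 h exposure is reporter transcript abundance from RT-PCR and capillary electrophoresis, analysed for gain or loss of signal versus DMSO.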

Test [2] in a line: ATG_TAL_CIS: Attagene CIS-FACTORIAL HepG2 Assay for human TAL Basal Promoter (AID 2282966).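 Note: background control endpoint measuring basal TAL promoter reporter mRNA not a specific factor.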 To be noted: HepG2 Attagene cis-factorial TAL promoter reporter; actives raise or lower the signal. The method in brief: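 After 24 hours of chemical exposure, transfected HepG2 cells yielded RNA that was converted to 6-FAM-labelled, HpaI-digested reporter fragments for capillary electrophoresis. Values derive from bidirectional fitting against DMSO controls.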

The nature of test [3]: ATG_TGFb_CIS: Attagene CIS-FACTORIAL HepG2 Assay for human Transforming Growth Factor (TGF) (AID 2282967). To be noted: HepG2 Attagene CIS TGFb reporter, mRNA transcription; actives raise or lower the signal. The method in brief: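 Transient MRTU transfection of HepG2 (FuGene 6). Dose 24 h. TriZol RNA, oligo(dT) RT, PCR, 6-FAM primer extension, HpaI cut, CE. Bidirectional fit, DMSO = baseline.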

The nature of test [4]: ATG_VDRE_CIS: Attagene CIS-FACTORIAL HepG2 Assay for human Vitamin D Receptor Element (VDRE) (AID 2282968). To be noted: HepG2 VDRE cis-reporter transcription, actives raise or lower the signal. The method in brief: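 Transfected HepG2 reporter cells, chemical treatment 24 h. RNA isolated, cDNA amplified with reporter-specific primers, products analysed by capillary electrophoresis. Endpoint fitted in both directions versus DMSO.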

Test [5] addresses Estrogen receptor (Homo sapiens) (UniProt P03372). As to the kind of experiment: ATG_ERa_TRANS: Attagene TRANS-FACTORIAL HepG2 Assay for human Estrogen Receptor alpha (ERa) (AID 2282970; active = hit-call score of the fitted dose curve at least 0.9, where 1 is the maximum). Conditions: HepG2 Attagene TRANS ERa GAL4 reporter, mRNA. Put shortly:
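Liver-derived HepG2 cells expressing chimeric nuclear receptor-Gal4 proteins from transient transfection were exposed for 24 hours. Gain of reporter mRNA signal versus DMSO, read by capillary electrophoresis of FAM-labelled PCR products, was recorded.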

Test [6] deals with X-box-binding protein 1 (Homo sapiens) (UniProt P17861). The test is described as follows: ATG_Xbp1_CIS: Attagene CIS-FACTORIAL HepG2 Assay for human X-box Binding Protein 1 (XBP1) (AID 2282972). Conditions: HepG2 XBP1 cis-element reporter, Attagene multiplex; actives raise or lower the signal. Put shortly:
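Multiplexed cis-reporter readout in transfected HepG2 liver cells. Exposure lasted 24 hours. Activity in either direction was fitted against DMSO as negative control and baseline.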

A short description of test [7]: ATG_GAL4_TRANS: Attagene TRANS-FACTORIAL HepG2 Assay for GAL4 (Internal Marker) (AID 2282976; active = hit-call score of the fitted dose curve at least 0.9, where 1 is the maximum). Conditions: HepG2 Attagene TRANS GAL4 internal marker reporter. Put shortly: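 First, HepG2 cells were transfected with reporter units under GAL4-UAS control. Next, they were treated with chemical for 24 h. Finally, RNA was reverse-transcribed, PCR-amplified, FAM-labelled and resolved by capillary electrophoresis, with induction scored against DMSO.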

In test [8] the target is Glucocorticoid receptor (Homo sapiens) (UniProt P04150). The test is described as follows: ATG_GR_TRANS: Attagene TRANS-FACTORIAL HepG2 Assay for human Glucocorticoid Receptor (GR) (AID 2282978; active = hit-call score of the fitted dose curve at least 0.9, where 1 is the maximum;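 note: activators score as hits since higher reporter transcript over DMSO is fitted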). Conditions: HepG2 Attagene TRANS GR reporter, mRNA transcription. Put shortly:
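Readout is reporter transcript from a chimeric GR-Gal4 acting on GAL4-UAS in transfected human HepG2 liver cells after 24 h exposure, quantified by RT-PCR and capillary electrophoresis. Activation fitted upward against DMSO.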

In test [9] the target is Bile acid receptor (Homo sapiens) (UniProt Q96RI1). The test is described as follows: ATG_FXR_TRANS: Attagene TRANS-FACTORIAL HepG2 Assay for Farnesoid X Receptor (FXR) (AID 2282979; active = hit-call score of the fitted dose curve at least 0.9, where 1 is the maximum;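 note: hits raise reporter mRNA above DMSO so AC50 marks FXR activation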). Conditions: HepG2 Attagene TRANS FXR-GAL4 reporter transcription. The method in brief:
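Transient transfection of HepG2 with multiplexed GAL4-UAS reporter units; exogenous FXR-GAL4 chimera. Dose 24 h → TriZol RNA → oligo(dT) RT → PCR, 6-FAM primer extension, HpaI cut → CE. Gain vs DMSO.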

The target in test [10] is Oxysterols receptor LXR-alpha (Homo sapiens) (UniProt Q13133). As to the kind of experiment: ATG_LXRa_TRANS: Attagene TRANS-FACTORIAL HepG2 Assay for human Liver X Receptor alpha (LXRa) (AID 2282980; active = hit-call score of the fitted dose curve at least 0.9, where 1 is the maximum). Conditions: HepG2 Attagene TRANS reporter, LXRa transactivation. Put shortly:
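Transfect HepG2 with GAL4-UAS multiplex reporter constructs (TRANS format, chimeric receptor-GAL4); treat 24 h; extract RNA, reverse-transcribe, PCR-amplify, FAM-label, HpaI-digest; resolve fragments by capillary electrophoresis. Upward response vs DMSO.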

The target of test [11] is Hepatocyte nuclear factor 4-alpha (Homo sapiens) (UniProt P41235). As to the kind of experiment: ATG_HNF4a_TRANS: Attagene TRANS-FACTORIAL HepG2 Assay for human Hepatocyte Nuclear Factor 4 alpha (HNF4a) (AID 2282982; active = hit-call score of the fitted dose curve at least 0.9, where 1 is the maximum). To be noted: HepG2 HNF4a transactivation reporter, mRNA readout. Put shortly:
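Using HepG2 liver cells transfected with GAL4-UAS reporter units, chemical-induced mRNA increases were assessed after 24 hours. Fluorescent RT-PCR fragments were separated by capillary electrophoresis and compared with DMSO negative controls.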

The nature of test [12]: ATG_M_06_TRANS: Attagene TRANS-FACTORIAL HepG2 Assay for M06 Transcription Factor (Internal Marker) (AID 2282983; active = hit-call score of the fitted dose curve at least 0.9, where 1 is the maximum;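 note: reporter transcript level by RT-PCR then capillary electrophoresis fluorescence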). Conditions: HepG2 Attagene TRANS M06 internal marker reporter. Put shortly:
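Background control endpoint: reporter mRNA from transiently transfected HepG2 after 24 h dosing, detected by RT-PCR with capillary electrophoresis fluorescence. Analysed for gain versus DMSO.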

The nature of test [13]: ATG_M_32_TRANS: Attagene TRANS-FACTORIAL HepG2 Assay for M32 Transcription Factor (Internal Marker) (AID 2282984; active = hit-call score of the fitted dose curve at least 0.9, where 1 is the maximum;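 note: transcript level of a background control reporter unit measured by RT-PCR and capillary electrophoresis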). To be noted: HepG2 Attagene TRANS M32 internal marker reporter. The method in brief: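 Fluorescence-detected mRNA induction, HepG2 liver cells, 24 h after dosing. Multiple GAL4-UAS reporter units introduced by transient transfection; background-control endpoint analysed for gain of signal against DMSO.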

Test [14] deals with Transcriptional activator Myb (Homo sapiens) (UniProt P10242). The test is described as follows: ATG_Myb_CIS: Attagene CIS-FACTORIAL HepG2 Assay for human Myeloblastosis (Myb) Proto-Oncogene Transcription Factor (AID 2282986). To be noted: HepG2 Attagene CIS-FACTORIAL Myb reporter transcription; actives raise or lower the signal. The method in brief: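 Reporter mRNA is quantified by RT-PCR and capillary electrophoresis 24 h after dosing HepG2 cells transfected with cis-regulated reporter units, which track endogenous transcription factor activity. Gain and loss of signal are fitted versus DMSO baseline.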
Sequence of Transcriptional activator Myb (Homo sapiens) (P10242 whole entry, looked up): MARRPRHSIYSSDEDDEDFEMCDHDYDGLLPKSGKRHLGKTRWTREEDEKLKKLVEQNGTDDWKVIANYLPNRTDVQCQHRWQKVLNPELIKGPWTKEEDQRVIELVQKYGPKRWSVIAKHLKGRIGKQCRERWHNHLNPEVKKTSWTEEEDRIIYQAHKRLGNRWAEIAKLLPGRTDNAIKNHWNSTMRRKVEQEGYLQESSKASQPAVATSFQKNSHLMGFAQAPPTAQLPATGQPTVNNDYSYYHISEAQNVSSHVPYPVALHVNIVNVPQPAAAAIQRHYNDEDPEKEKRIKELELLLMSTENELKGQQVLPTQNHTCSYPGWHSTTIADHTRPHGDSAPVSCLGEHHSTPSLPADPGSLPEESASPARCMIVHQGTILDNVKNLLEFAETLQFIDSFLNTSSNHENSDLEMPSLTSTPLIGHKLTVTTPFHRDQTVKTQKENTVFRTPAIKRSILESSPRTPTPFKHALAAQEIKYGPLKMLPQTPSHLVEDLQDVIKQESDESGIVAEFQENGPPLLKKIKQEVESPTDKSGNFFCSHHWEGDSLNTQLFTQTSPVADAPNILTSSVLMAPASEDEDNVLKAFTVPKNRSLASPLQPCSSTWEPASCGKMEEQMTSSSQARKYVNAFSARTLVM

In test [15] the target is Nuclear receptor subfamily 4 group A member 2 (Homo sapiens) (UniProt P43354). The test is described as follows: ATG_NURR1_TRANS: Attagene TRANS-FACTORIAL HepG2 Assay for human Nuclear Receptor Related Protein 1 (NURR1) (AID 2282985; active = hit-call score of the fitted dose curve at least 0.9, where 1 is the maximum). To be noted: HepG2 Attagene TRANS reporter, mRNA readout. The method in brief: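 Chimeric NR-Gal4 proteins were expressed in human HepG2 cells bearing GAL4-UAS reporter units, and induced reporter mRNA was quantified 24 h post-dosing by RT-PCR and capillary electrophoresis.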
Sequence of Nuclear receptor subfamily 4 group A member 2 (Homo sapiens) (P43354 whole entry, looked up, the tested form may be a part): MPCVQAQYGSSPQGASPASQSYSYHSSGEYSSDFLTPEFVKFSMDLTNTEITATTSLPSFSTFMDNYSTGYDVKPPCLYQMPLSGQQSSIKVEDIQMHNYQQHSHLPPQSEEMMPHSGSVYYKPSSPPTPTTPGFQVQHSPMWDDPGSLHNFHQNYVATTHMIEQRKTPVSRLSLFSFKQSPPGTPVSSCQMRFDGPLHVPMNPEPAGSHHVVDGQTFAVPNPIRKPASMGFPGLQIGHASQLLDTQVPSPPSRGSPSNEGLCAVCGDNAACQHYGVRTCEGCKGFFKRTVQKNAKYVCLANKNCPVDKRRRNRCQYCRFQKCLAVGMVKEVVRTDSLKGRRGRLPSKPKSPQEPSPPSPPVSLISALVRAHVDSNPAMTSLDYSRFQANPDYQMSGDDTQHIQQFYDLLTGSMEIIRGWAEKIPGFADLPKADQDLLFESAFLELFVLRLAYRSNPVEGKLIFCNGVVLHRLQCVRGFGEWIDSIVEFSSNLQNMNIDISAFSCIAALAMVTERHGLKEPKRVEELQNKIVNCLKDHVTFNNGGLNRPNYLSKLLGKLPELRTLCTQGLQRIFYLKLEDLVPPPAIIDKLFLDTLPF

Test [16] can be described thus: ATG_M_19_TRANS: Attagene TRANS-FACTORIAL HepG2 Assay for M19 Transcription Factor (Internal Marker) (AID 2282974; active = hit-call score of the fitted dose curve at least 0.9, where 1 is the maximum). Conditions: HepG2 Attagene TRANS-FACTORIAL M19 internal marker reporter. Put shortly: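 Background-control readout: after 24 h chemical exposure of transfected HepG2 carrying GAL4-driven reporter units, RNA was reverse-transcribed, amplified, fluorescently labeled and sized by capillary electrophoresis; gain-of-signal fit against DMSO.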

The target in test [17] is Oxysterols receptor LXR-beta (Homo sapiens) (UniProt P55055). The test is described as follows: ATG_LXRb_TRANS: Attagene TRANS-FACTORIAL HepG2 Assay for human Liver X Receptor beta (LXRb) (AID 2282981; active = hit-call score of the fitted dose curve at least 0.9, where 1 is the maximum). Conditions: HepG2 Attagene TRANS GAL4-LXRb reporter, mRNA. The method in brief: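 Liver-derived HepG2 cells transfected with Gal4-responsive reporters were dosed for 24 h. Activation was scored as rise in reporter mRNA, by RT-PCR and capillary electrophoresis, above DMSO baseline.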
Sequence of Oxysterols receptor LXR-beta (Homo sapiens) (P55055 whole entry, looked up, the tested form may be a part): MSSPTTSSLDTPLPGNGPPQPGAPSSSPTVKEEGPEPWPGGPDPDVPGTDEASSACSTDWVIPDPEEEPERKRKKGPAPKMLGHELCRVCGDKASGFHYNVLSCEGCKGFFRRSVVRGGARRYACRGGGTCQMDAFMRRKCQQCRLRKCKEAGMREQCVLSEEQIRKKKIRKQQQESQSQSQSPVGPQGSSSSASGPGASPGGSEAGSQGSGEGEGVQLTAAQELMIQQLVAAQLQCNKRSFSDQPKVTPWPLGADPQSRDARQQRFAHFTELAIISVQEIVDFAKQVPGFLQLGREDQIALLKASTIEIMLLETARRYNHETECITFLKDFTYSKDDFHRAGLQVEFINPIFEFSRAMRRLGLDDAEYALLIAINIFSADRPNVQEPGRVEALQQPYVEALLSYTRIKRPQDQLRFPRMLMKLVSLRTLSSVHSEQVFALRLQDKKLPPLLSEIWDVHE

In test [18] the target is Estrogen-related receptor gamma (Homo sapiens) (UniProt P62508). As to the kind of experiment: ATG_ERRg_TRANS: Attagene TRANS-FACTORIAL HepG2 Assay for human Estrogen-Related Receptor gamma (ERRg) (AID 2282977; active = hit-call score of the fitted dose curve at least 0.9, where 1 is the maximum;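 note: hits increase reporter signal over DMSO so potencies reflect activators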). Conditions: HepG2 Attagene TRANS reporter, ERRg transactivation. Put shortly: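 Readout: fluorescent reporter-mRNA fragments resolved by capillary electrophoresis after RT-PCR and HpaI cut. Cells: transiently transfected HepG2 carrying GAL4-UAS reporters driven by exogenous NR-Gal4 chimeras, dosed 24 h. Activity fitted upward relative to DMSO baseline.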

Sequence of Oxysterols receptor LXR-alpha (Homo sapiens) (Q13133 whole entry, looked up, the tested form may be a part): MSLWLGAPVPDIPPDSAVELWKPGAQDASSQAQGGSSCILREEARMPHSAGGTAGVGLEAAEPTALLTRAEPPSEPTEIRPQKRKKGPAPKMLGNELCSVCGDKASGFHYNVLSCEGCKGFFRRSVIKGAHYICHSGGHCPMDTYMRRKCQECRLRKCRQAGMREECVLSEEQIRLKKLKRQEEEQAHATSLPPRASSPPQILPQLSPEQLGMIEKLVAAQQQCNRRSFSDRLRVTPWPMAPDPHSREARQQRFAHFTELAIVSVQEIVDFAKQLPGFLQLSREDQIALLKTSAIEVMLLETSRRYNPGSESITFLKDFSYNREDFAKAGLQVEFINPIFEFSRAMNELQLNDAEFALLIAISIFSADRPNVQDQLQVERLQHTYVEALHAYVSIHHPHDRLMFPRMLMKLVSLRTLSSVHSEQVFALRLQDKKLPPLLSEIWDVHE
Sequence of Hepatocyte nuclear factor 4-alpha (Homo sapiens) (P41235 whole entry, looked up, the tested form may be a part): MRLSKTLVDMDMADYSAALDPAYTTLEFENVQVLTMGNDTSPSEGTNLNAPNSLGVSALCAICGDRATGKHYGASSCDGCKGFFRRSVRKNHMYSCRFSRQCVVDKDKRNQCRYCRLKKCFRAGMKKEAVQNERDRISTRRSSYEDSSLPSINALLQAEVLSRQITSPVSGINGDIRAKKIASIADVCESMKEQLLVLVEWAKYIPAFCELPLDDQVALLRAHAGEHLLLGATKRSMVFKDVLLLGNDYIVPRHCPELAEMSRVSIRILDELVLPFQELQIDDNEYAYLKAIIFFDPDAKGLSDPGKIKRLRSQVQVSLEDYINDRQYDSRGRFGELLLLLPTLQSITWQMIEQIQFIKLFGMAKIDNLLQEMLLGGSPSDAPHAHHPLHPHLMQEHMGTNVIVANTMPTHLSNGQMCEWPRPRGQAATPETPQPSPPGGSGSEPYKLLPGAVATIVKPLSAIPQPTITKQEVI
Sequence of Glucocorticoid receptor (Homo sapiens) (P04150 whole entry, looked up, the tested form may be a part): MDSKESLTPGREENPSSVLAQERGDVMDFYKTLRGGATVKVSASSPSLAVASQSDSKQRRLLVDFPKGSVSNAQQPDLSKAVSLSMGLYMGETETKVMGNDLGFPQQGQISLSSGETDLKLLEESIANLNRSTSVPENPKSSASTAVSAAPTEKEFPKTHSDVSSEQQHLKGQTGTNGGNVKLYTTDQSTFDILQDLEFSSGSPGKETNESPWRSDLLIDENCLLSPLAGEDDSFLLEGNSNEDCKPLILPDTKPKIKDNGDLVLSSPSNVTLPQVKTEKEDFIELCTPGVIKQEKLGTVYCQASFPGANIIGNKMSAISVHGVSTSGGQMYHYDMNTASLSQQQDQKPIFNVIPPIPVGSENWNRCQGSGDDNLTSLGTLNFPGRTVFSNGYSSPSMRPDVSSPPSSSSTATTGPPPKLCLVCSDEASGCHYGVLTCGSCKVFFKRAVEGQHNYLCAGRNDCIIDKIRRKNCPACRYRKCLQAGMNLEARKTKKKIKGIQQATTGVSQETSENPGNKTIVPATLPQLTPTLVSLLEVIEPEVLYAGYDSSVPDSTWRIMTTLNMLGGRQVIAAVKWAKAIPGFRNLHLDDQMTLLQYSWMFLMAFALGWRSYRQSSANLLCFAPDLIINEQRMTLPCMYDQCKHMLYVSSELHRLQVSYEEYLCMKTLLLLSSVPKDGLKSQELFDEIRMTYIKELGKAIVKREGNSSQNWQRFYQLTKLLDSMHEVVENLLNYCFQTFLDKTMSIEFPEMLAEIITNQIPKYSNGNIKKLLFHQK
Sequence of Estrogen receptor (Homo sapiens) (P03372 whole entry, looked up, the tested form may be a part): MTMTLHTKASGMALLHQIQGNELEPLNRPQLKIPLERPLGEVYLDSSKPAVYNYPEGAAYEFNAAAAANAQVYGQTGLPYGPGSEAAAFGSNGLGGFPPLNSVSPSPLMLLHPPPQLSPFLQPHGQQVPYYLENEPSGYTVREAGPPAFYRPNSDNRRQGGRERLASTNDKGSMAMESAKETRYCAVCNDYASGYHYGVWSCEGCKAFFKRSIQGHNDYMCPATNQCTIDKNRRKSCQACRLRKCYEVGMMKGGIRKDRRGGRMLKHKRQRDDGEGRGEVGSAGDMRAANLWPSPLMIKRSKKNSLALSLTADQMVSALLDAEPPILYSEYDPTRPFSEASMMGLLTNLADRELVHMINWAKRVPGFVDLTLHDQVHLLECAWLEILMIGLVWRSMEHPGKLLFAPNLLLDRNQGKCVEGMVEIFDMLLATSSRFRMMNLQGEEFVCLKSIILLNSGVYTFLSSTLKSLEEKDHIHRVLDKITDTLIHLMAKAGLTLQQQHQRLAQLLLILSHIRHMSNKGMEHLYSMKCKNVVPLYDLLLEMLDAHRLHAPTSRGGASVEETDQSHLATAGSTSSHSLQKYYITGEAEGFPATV
Sequence of X-box-binding protein 1 (Homo sapiens) (P17861 whole entry, looked up): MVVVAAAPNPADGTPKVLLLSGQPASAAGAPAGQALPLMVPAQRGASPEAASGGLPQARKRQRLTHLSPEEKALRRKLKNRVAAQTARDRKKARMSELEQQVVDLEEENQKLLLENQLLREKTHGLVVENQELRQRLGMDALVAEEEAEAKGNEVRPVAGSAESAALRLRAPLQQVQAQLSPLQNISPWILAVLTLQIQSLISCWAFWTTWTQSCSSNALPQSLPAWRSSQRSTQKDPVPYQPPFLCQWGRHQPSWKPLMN
Sequence of Bile acid receptor (Homo sapiens) (Q96RI1 whole entry, looked up, the tested form may be a part): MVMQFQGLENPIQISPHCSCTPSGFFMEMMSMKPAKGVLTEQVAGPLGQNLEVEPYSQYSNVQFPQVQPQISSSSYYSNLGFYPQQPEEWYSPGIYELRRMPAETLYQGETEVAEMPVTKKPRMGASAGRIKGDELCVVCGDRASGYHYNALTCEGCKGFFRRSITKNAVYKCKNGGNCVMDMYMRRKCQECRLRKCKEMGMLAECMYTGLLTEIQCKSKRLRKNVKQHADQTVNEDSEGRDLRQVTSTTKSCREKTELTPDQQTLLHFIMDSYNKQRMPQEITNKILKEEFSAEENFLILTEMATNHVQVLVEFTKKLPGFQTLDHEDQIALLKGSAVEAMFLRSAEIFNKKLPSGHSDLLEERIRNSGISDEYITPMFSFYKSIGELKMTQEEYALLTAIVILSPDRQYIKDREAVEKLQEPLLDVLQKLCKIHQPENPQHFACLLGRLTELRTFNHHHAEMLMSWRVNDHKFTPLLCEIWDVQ

Regarding `CCCCCCOC(C)=O`, the compound was called inactive in [1], in [2], in [3], in [4], in test [5] and in [6]. Also, the compound was called inactive in test [7], in test [8], in test [9], in test [10], in test [11] and in test [12]. Further, the result in test [13] and in test [14] was inactive.

For `CCCCCC1C(=O)CCC1CC(=O)OC` (configuration not stated), the result in test [1], in [2], in [3], in test [4], in test [5] and in test [6] was inactive. Besides, the compound was classed as inactive in test [12], in test [15] and in test [14].

With `CCCC1CCOC(C)S1` (configuration not stated), the outcome in test [1], in [2], in test [3], in test [4], in test [5] and in test [6] was inactive. Further, the compound was classed as inactive in test [16], in test [7], in [10], in test [13] and in test [14].

`CC(O)COCC(C)O` (configuration not stated): the result in [1], in [2], in test [3], in [4], in test [5] and in [6] was inactive. The result in test [16], in test [7], in [9], in test [13] and in [14] was inactive.

As to `[Cl][Dy]([Cl])[Cl]`, the compound was called inactive in test [1], in test [2], in test [3], in test [4], in test [5] and in test [6]. In addition, the outcome in test [16], in test [7], in [9], in test [10], in test [17] and in test [11] was inactive. In addition, the call in test [14] was inactive.

The AC50 is the concentration at which the activity in the assay is half-maximal. On to `C/C=C(\C)C(=O)OC/C=C(\C)CCC=C(C)C`, for which the outcome in [1], in [2], in [3], in test [4], in test [5] and in [6] was inactive. Moreover, the compound was classed as inactive in test [8], in test [11], in test [12], in [13] and in test [14]. Moreover, in test [15], the concentration at half-maximal activity (AC50) is 20 µM (active).

For `COc1ccc2[nH]cc(CCNC(C)=O)c2c1`, the outcome in test [1], in test [2], in [3], in test [4], in test [5] and in test [6] was inactive. The compound was classed as inactive in test [7], in test [18], in test [8], in [10], in [17] and in test [11]. The call in test [12], in test [13] and in test [14] was inactive.

As to `CCCC1CCC(=O)CC1`, the result in test [1], in test [2], in [3], in [4], in test [5] and in [6] was inactive. For the same compound, the result in test [16], in test [12], in [13], in [15] and in [14] was inactive.

For the compound `CC(=O)CCc1ccc(O)cc1`, the result in [1], in [2], in [3], in [4], in [5] and in test [6] was inactive. Moreover, the compound was called inactive in test [16], in test [7], in test [10], in test [17], in [12] and in test [13]. The compound was called inactive in test [14].

Turning to `CCCCCCCCCCCCOC(C)=O`, the call in test [1], in test [2], in [3], in [4], in test [5] and in test [6] was inactive. Moreover, the call in test [16], in test [7], in test [12], in [13] and in [14] was inactive.

Take `CCCc1ccc(O)cc1`: the outcome in [1], in test [2], in test [3], in test [4], in test [6] and in [16] was inactive. In addition, the compound was called inactive in test [8], in [9], in [17], in [15] and in test [14]. Besides, in test [5], the AC50 is 12 µM (active).
